Consider 38 compounds from PubChem BioAssay (Tox21).

“And” between values parts separate entries of the source, which are not always exact repeats. Identical values can stand only once. Results filed as inconclusive are left out. Entries that show only a call come without a potency. The source made the active and inactive calls. Unless noted, calls come from the whole dose curve; as a rule, active = well fitted curve in the direction sought with a large enough effect in the repeat runs; inconclusive = weak or mixed curves; inactive = no such curve, though single readings can be large; an effect the other way counts as inactive or inconclusive.

Sequence of Androgen receptor (Homo sapiens) (P10275 whole entry, looked up): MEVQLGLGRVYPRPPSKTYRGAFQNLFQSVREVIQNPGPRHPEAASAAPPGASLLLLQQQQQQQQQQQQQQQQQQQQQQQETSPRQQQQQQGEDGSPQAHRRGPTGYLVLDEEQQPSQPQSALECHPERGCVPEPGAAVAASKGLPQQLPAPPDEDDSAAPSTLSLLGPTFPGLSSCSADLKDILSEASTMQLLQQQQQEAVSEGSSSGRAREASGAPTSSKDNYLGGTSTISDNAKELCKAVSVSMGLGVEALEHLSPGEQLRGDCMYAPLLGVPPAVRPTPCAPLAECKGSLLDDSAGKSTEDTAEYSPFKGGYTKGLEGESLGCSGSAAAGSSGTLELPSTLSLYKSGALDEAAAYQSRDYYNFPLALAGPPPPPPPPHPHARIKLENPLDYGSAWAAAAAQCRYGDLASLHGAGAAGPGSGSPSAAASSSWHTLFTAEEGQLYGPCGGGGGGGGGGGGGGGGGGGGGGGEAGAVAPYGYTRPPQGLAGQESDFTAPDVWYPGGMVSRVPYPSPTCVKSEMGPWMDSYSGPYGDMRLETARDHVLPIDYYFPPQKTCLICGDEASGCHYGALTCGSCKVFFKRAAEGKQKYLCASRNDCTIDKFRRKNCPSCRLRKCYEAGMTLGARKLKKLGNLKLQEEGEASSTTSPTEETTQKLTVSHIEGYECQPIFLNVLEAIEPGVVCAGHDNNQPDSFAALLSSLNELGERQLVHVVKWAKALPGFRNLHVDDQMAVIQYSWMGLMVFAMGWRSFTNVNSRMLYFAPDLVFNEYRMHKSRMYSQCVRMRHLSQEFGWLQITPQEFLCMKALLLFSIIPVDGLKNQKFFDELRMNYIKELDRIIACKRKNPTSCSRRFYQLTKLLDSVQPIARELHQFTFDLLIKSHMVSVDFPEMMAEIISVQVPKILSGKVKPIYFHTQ

Test system in one experiment: not listed separately
Kind of experiment: qHTS assay to identify small molecule antagonists of the androgen receptor (AR) signaling pathway - cell viability counter screen (AID 743033; note: nearly all actives have a fitted effect of over 45% in size). Particulars: AR-bla HEK293 viability, CellTiter-Glo luminescence, 16 h; series mostly up to 58.5 µM. (qHTS replaces the single test concentration by a dilution series.)
As for `CC(C)=CCN1CC[C@]2(C)c3cc(O)ccc3C[C@H]1[C@H]2C`, the Potency entry is “inactive”.
Consider `CCNC1(c2cccs2)CCCCC1=O` (stereo not drawn), for which the Potency entry was “inactive”.
On the same count and under the same terms, the result for `CCC1(c2ccccc2)C(=O)NC(=O)N(C)C1=O` (stereo not drawn) reads “inactive”.
Take `CNC(C)Cc1ccccc1` (stereo not drawn): the Potency result was “inactive”.
With `CN[C@@H](C)Cc1ccccc1`, the Potency entry was “inactive”.
On the same count and under the same terms, to `O=C1C[C@@H]2OCC=C3CN4CC[C@]56c7ccccc7N1[C@H]5[C@H]2[C@H]3C[C@H]46` (tested in a mixture with another compound) belongs “inactive”; to `C[C@]12CCC(=O)C[C@@H]1CC[C@@H]1[C@@H]2CC[C@@]2(C)[C@H]1CC[C@]2(C)O`, “inactive”; to `Cc1nnc2n1-c1ccc(Cl)cc1C(c1ccccc1)=NC2`, “inactive”.
Take `N#CC(C#N)=Cc1cc(O)c(O)c(O)c1`: the Potency result is “inactive”.
The same measure, in the same setting: the result for `CCCSc1cc(OC)c(CCN)cc1OC` reads “inactive”.
Same read-out and setting: the result for `O=C(O)CCCO` reads “inactive”; that for `Oc1ccc2c3c1O[C@H]1[C@@H](O)C=C[C@H]4[C@H](C2)NCC[C@@]341`, “inactive”.
The same measure, in the same setting: the result for `O=P1(N(CCCl)CCCl)NC(OO)CCO1` (stereo not drawn) reads “inactive”; that for `COC(=O)[C@H]1[C@@H](OC(=O)c2ccccc2)C[C@@H]2CC[C@H]1N2C`, “inactive”; that for `O=C1CN=C(c2ccccc2)c2cc(Cl)ccc2N1`, “inactive”.
For `C=C[C@H]1CN2CC[C@H]1C[C@H]2[C@H](OC(=O)OCC)c1ccnc2ccc(OC)cc12`, the Potency entry is “inactive”.
The same measure, in the same setting: the result for `CCc1cc(OC)c(C[C@@H](C)N)cc1OC` reads “inactive”.
Take `CC(C)[C@H]1C(=O)N2CCC[C@H]2[C@]2(O)O[C@](NC(=O)[C@@H]3C[C@@H]4c5cccc6[nH]cc(c56)C[C@H]4N(C)C3)(C(C)C)C(=O)N12`: the Potency entry is “inactive”.
The same measure, in the same setting: the result for `C[C@]12CC[C@H]3[C@@H](CCC4=C(Cl)C(=O)CC[C@@]43C)[C@@H]1CC[C@@H]2O` reads “inactive”; that for `C[C@@H]1[C@@H]2Cc3ccc(O)cc3[C@@]1(C)CCN2CC1CC1`, “inactive”.
With `CC(C)C[C@H]1C(=O)N2CCC[C@H]2[C@]2(O)O[C@](NC(=O)[C@@H]3C[C@@H]4c5cccc6[nH]cc(c56)C[C@H]4N(C)C3)(C(C)C)C(=O)N12`, the Potency result was “inactive”.
Same read-out and setting: to `C=CCC1([C@@H](C)CCC)C(=O)NC(=O)NC1=O` belongs “inactive”.
The same measure, in the same setting: the result for `c1ccc2c(c1)Sc1ccccc1N2C[C@@H]1CN2CCC1CC2` reads “inactive”.
Turning to `C[C@@H](Cc1ccccc1)NCCC(c1ccccc1)c1ccccc1`, the Potency entry was “inactive”.
On to `CC[C@H]1[C@@H]2C[C@H]3[C@@H]4N(C)c5ccccc5[C@]45C[C@@H](C2[C@H]5O)N3[C@@H]1O` (stereo partly drawn), for which the Potency entry is “inactive”.
For the compound `CN1c2ccccc2C(NCCCCCCC(=O)O)c2ccc(Cl)cc2S1(=O)=O` (stereo not drawn), the Potency result is “inactive”.
As to `CN[C@]1(c2ccccc2Cl)CCCCC1=O`, the Potency entry is “inactive”.
Still for that read-out and setting: to `C[C@]12CC[C@@H]3c4ccc(OC(=O)N(CCCl)CCCl)cc4CC[C@H]3[C@@H]1CC[C@@H]2OP(=O)(O)O` belongs “inactive”; to `CC(=O)[C@@]1(O)CC[C@H]2[C@@H]3CCC4=CC(=O)CC[C@]4(C)C3(F)[C@@H](O)C[C@@]21C` (stereo partly drawn), “inactive”.

The target of a further experiment is Androgen receptor (Homo sapiens) (UniProt P10275). Kind of experiment: qHTS assay to identify small molecule antagonists of the androgen receptor (AR) signaling pathway (AID 743035; active = well fitted inhibition curve with a large enough effect in the signal ratio in the repeat runs, not every such curve was filed as active; the % refers to the signal ratio; note: potency is the fitted concentration of half-maximal effect). Particulars: HEK293 AR-UAS-bla, R1881-stimulated, beta-lactamase FRET, 16 h; series mostly up to 58.5 µM. The essentials:
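Cell line: GeneBLAzer AR-UAS-bla GripTite (HEK293). Stimulus: R1881 added after compound. Exposure: 16 h, 37C, 5% CO2. Readout: LiveBLAzer B/G FRET fluorescence after 2 h at room temperature.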
With `CNC(C)CC1CCCCC1` (stereo not drawn), the Potency result is “inactive”.
With `CCCCNC(C)(C)[P+](=O)O`, the Potency result was “inactive”.
In the case of `CCCSc1cc(OC)c(CCN)cc1OC`, the Potency was 6.55 µM (active).
In the case of `O=C(O)CCCO`, the Potency result was “inactive”.
Take `COC(=O)[C@H]1[C@@H](OC(=O)c2ccccc2)C[C@@H]2CC[C@H]1N2C`: the Potency entry was “inactive”.
The same measure, in the same setting: to `C[C@]12CC[C@H]3[C@@H](CCC4=C(Cl)C(=O)CC[C@@]43C)[C@@H]1CC[C@@H]2O` belongs “inactive”.
For the compound `C[C@@H]1[C@@H]2Cc3ccc(O)cc3[C@@]1(C)CCN2CC1CC1`, the Potency entry was “inactive”.
The same measure, in the same setting: the result for `C[C@]12CC[C@@H]3c4ccc(OC(=O)N(CCCl)CCCl)cc4CC[C@H]3[C@@H]1CC[C@@H]2OP(=O)(O)O` reads 10.7 µM (active) and 19 µM (active).

The target is the same in another experiment. Kind of experiment: qHTS assay to identify small molecule agonists of the androgen receptor (AR) signaling pathway using the MDA cell line (AID 743040; note: nearly all actives have a fitted effect of over 20% in size). Particulars: MDA-kb2 AR-luc cells, MMTV luciferase, 16 h; series mostly up to 70.3 µM. The essentials:
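After a 5 h incubation at 37C and 0% CO2, MDA-kb2 reporter cells were dosed with compounds in DMSO and kept 16 h under the same conditions. Luciferase activity was then read as luminescence with ONE-Glo.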
Consider `CNC(C)CC1CCCCC1` (stereo not drawn), for which the Potency entry is “inactive”.
Consider `CCCCNC(C)(C)[P+](=O)O`, for which the Potency result is “inactive”.
As to `O=C(O)CCCO`, the Potency result is “inactive”.
Turning to `COC(=O)[C@H]1[C@@H](OC(=O)c2ccccc2)C[C@@H]2CC[C@H]1N2C`, the Potency entry is “inactive”.

Test system in another experiment: not listed separately
Kind of experiment: qHTS assay to identify small molecule antagonists of the androgen receptor (AR) signaling pathway using the MDA cell line - cell viability counter screen (AID 743041; note: nearly all actives have a fitted effect of over 45% in size; note: potency is the fitted concentration of half-maximal effect). The following applies: MDA-kb2 viability, CellTiter-Fluor, 16 h, cells co-treated with R1881 androgen agonist; series mostly up to 70.3 µM. The essentials: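 R1881-driven MDA-kb2 AR-luc cells, 3,000/well, were dosed with library compounds for 16 h; cell health came from CellTiter-Fluor fluorescence in the reporter wells.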
For the compound `CN[C@@]1(c2ccccc2Cl)CCCCC1=O`, the Potency entry is “inactive”.
Still for that read-out and setting: the result for `CCNC1(c2cccs2)CCCCC1=O` (stereo not drawn) reads “inactive”.
Regarding `CNC(C)CC1CCCCC1` (stereo not drawn), the Potency entry is “inactive”.
With `CCC1(c2ccccc2)C(=O)NC(=O)N(C)C1=O` (stereo not drawn), the Potency result is “inactive”.
Still for that read-out and setting: to `CN1CC[C@@]23CCCC[C@@H]2[C@@H]1Cc1ccc(O)cc13` belongs “inactive”; to `CNC(C)Cc1ccccc1` (stereo not drawn), “inactive”.
Still for that read-out and setting: to `CN[C@@H](C)Cc1ccccc1` belongs “inactive”; to `CCCCNC(C)(C)[P+](=O)O`, “inactive”; to `O=C1C[C@@H]2OCC=C3CN4CC[C@]56c7ccccc7N1[C@H]5[C@H]2[C@H]3C[C@H]46` (tested in a mixture with another compound), “inactive”.
As to `C/C=C(\CC)C(=O)NC(N)=O`, the Potency result was “inactive”.
Still for that read-out and setting: to `C[C@]12CCC(=O)C[C@@H]1CC[C@@H]1[C@@H]2CC[C@@]2(C)[C@H]1CC[C@]2(C)O` belongs “inactive”; to `Cc1nnc2n1-c1ccc(Cl)cc1C(c1ccccc1)=NC2`, “inactive”.
The same measure, in the same setting: to `O=C(O)CCCO` belongs “inactive”.
Still for that read-out and setting: to `Oc1ccc2c3c1O[C@H]1[C@@H](O)C=C[C@H]4[C@H](C2)NCC[C@@]341` belongs “inactive”; to `O=P1(N(CCCl)CCCl)NC(OO)CCO1` (stereo not drawn), “inactive”.
As to `COC(=O)[C@H]1[C@@H](OC(=O)c2ccccc2)C[C@@H]2CC[C@H]1N2C`, the Potency entry is “inactive”.
The same measure, in the same setting: the result for `O=C1CN=C(c2ccccc2)c2cc(Cl)ccc2N1` reads “inactive”; that for `C=C[C@H]1CN2CC[C@H]1C[C@H]2[C@H](OC(=O)OCC)c1ccnc2ccc(OC)cc12`, “inactive”; that for `C[C@]12CC[C@H]3[C@@H](CCC4=C(Cl)C(=O)CC[C@@]43C)[C@@H]1CC[C@@H]2O`, “inactive”.
Same read-out and setting: to `Clc1ccc(C(Cn2ccnc2)OCc2csc3c(Cl)cccc23)c(Cl)c1` (stereo not drawn) belongs “inactive”; to `C[C@@H]1[C@@H]2Cc3ccc(O)cc3[C@@]1(C)CCN2CC1CC1`, “inactive”.
On the same count and under the same terms, the result for `C[C@@H]1[C@H]2Cc3ccc(O)cc3[C@]1(C)CCN2C` reads “inactive”.
`CC(C)C[C@H]1C(=O)N2CCC[C@H]2[C@]2(O)O[C@](NC(=O)[C@@H]3C[C@@H]4c5cccc6[nH]cc(c56)C[C@H]4N(C)C3)(C(C)C)C(=O)N12`: the Potency entry was “inactive”.
Turning to `[H+].[H+].[Hg+2].[O-]B([O-])[O-].[c-]1ccccc1`, the Potency was 13.3 µM (active).
The same measure, in the same setting: to `C=CCC1([C@@H](C)CCC)C(=O)NC(=O)NC1=O` belongs “inactive”.
The same measure, in the same setting: to `c1ccc2c(c1)Sc1ccccc1N2C[C@@H]1CN2CCC1CC2` belongs “inactive”.
Same read-out and setting: to `CC[C@H]1[C@@H]2C[C@H]3[C@@H]4N(C)c5ccccc5[C@]45C[C@@H](C2[C@H]5O)N3[C@@H]1O` (stereo partly drawn) belongs “inactive”.
On to `CC(N)Cc1ccc2c(c1)OCO2` (stereo not drawn), for which the Potency entry is “inactive”.
Still for that read-out and setting: to `CN1c2ccccc2C(NCCCCCCC(=O)O)c2ccc(Cl)cc2S1(=O)=O` (stereo not drawn) belongs “inactive”; to `CN[C@]1(c2ccccc2Cl)CCCCC1=O`, “inactive”.
The same measure, in the same setting: to `C[C@]12CC[C@@H]3c4ccc(OC(=O)N(CCCl)CCCl)cc4CC[C@H]3[C@@H]1CC[C@@H]2OP(=O)(O)O` belongs “inactive”; to `CC(=O)[C@@]1(O)CC[C@H]2[C@@H]3CCC4=CC(=O)CC[C@]4(C)C3(F)[C@@H](O)C[C@@]21C` (stereo partly drawn), “inactive”.
